# Measured values as given in PubChem BioAssay.
# Experiment: HepG2 cell viability effects, profiling panel, calcein-AM fluorescence, 48 h, basal (AID 1164); note: test concentration not given here
# Settings: higher = more signal
row,SMILES,z-score
1,COc1ccc([Si](C)(C)[C@@H]2[C@@H](CC(=O)N3Cc4ccccc4C[C@H]3CO)O[C@]3(C(=O)N(Cc4ccc(N5C(=O)c6cccc7cccc5c67)cc4)c4ccccc43)[C@H]2C)cc1,0.355
2,[N-]=[N+]=Nc1ccccc1C[C@@]1(C(=O)NCCN2CCOCC2)N=C(c2ccc(OCCCO)cc2)O[C@@H]1c1ccccc1N=[N+]=[N-],-2.04
3,CC1=C2[C@@H](CCc3ccccc3)OB(O)C[C@@H]2[C@@H]2C(=O)N(Cc3ccccc3)C(=O)[C@@H]2C1,-0.932
4,CC1CC/C=C\[C@H]2OC34C=CCN(Cc5ccccc5)C(=O)[C@H]3N(C(CO)C(C)C)C(=O)[C@@H]4C2C(=O)O1 (stereo partly specified),0.539
5,COc1cccc(C)c1NC(=O)O[C@H]1[C@H](OC(=O)Nc2ccc3c(c2)OCO3)[C@@H](OC(=O)Nc2ccc3c(c2)OCO3)[C@@H](OC)O[C@@H]1CO,-1.28
6,Cc1ccccc1C(O)C1C=CC2C(=O)NC(=O)C2N1Nc1ccccn1 (stereo unspecified),-0.823
7,CCCCC(=C=CC[C@H](O)c1ccc(OCCO)cc1)CCO,0.761
8,CC(c1ccccc1)C(O)C1C=CC2C(=O)N(C)C(=O)C2N1Nc1ccccc1 (stereo unspecified),0.36
9,C=CCC(OC(C)=O)[C@@H]1[C@@H](N(Cc2ccc(-c3cccc(C(F)(F)F)c3)o2)C(=O)Cc2ccc(OC)cc2)c2cc(OCCCO)ccc2N1C(=O)c1ccc(-c2ccccc2)cc1 (stereo partly specified),0.926
10,Cc1ccc(S[C@]2(C(=O)NC(C)C)CC(=O)N(Cc3cc(C(F)(F)F)cc(C(F)(F)F)c3)[C@@H]2c2ccc(CO)cc2)cc1,-0.286
11,CCOC(=O)C[C@H]1[C@H](OC(=O)c2cc3ccccc3oc2=O)[C@@H](NC(=O)CC(C)C)c2cc(OCCCO)ccc2N1C(=O)c1ccc2ccccc2n1,0.311
